Data reported in ChEMBL document CHEMBL3988442, “University of Dundee, Small-Polar-MMV Screening Library” (2021).
For some assays here: Results with a measured potency or affinity are listed apart.

Columns and labels:
Set-up in all cases: scale not given: direction of the effect not stated beside the values
[1] = biological target: Protein translocase subunit SecA (Escherichia coli (strain K12)) (UniProt P10408); assay: Assay to Identify E. coli SecA ATPase Inhibitors; format: functional; details: 30 µM
Chain of Protein translocase subunit SecA (Escherichia coli (strain K12)) (P10408 whole entry): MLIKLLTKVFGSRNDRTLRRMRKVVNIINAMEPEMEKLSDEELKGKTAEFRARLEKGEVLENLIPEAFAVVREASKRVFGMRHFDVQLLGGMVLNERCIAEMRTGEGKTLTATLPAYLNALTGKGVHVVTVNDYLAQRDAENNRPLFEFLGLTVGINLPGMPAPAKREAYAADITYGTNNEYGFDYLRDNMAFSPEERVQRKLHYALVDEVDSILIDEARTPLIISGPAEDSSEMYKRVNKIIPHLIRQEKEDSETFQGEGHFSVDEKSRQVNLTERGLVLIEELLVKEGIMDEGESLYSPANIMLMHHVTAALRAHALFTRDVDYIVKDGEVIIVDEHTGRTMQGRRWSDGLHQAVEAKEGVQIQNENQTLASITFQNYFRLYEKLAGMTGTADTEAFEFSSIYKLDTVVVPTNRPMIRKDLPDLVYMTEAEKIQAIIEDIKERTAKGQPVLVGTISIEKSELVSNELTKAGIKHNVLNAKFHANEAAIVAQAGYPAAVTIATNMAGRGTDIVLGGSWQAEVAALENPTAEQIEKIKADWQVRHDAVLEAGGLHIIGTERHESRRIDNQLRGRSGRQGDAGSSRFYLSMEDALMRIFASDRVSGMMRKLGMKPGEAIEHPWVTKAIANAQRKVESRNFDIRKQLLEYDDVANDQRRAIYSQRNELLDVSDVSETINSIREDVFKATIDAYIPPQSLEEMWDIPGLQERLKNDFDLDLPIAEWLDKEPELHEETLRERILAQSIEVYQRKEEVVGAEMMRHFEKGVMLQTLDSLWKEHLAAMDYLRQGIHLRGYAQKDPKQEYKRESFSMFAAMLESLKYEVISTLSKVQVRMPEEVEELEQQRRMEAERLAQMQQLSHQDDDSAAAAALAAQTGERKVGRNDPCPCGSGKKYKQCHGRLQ

[2] = biological target: T1, Ubiquitin-activating enzyme e1, putative (Leishmania donovani (strain BPK282A1)) (UniProt E9BSI1); assay: Leishmania donovani Ubiquitin Activating Enzyme (LdE1); format: functional; details: 30 µM
T1 sequence (whole entry): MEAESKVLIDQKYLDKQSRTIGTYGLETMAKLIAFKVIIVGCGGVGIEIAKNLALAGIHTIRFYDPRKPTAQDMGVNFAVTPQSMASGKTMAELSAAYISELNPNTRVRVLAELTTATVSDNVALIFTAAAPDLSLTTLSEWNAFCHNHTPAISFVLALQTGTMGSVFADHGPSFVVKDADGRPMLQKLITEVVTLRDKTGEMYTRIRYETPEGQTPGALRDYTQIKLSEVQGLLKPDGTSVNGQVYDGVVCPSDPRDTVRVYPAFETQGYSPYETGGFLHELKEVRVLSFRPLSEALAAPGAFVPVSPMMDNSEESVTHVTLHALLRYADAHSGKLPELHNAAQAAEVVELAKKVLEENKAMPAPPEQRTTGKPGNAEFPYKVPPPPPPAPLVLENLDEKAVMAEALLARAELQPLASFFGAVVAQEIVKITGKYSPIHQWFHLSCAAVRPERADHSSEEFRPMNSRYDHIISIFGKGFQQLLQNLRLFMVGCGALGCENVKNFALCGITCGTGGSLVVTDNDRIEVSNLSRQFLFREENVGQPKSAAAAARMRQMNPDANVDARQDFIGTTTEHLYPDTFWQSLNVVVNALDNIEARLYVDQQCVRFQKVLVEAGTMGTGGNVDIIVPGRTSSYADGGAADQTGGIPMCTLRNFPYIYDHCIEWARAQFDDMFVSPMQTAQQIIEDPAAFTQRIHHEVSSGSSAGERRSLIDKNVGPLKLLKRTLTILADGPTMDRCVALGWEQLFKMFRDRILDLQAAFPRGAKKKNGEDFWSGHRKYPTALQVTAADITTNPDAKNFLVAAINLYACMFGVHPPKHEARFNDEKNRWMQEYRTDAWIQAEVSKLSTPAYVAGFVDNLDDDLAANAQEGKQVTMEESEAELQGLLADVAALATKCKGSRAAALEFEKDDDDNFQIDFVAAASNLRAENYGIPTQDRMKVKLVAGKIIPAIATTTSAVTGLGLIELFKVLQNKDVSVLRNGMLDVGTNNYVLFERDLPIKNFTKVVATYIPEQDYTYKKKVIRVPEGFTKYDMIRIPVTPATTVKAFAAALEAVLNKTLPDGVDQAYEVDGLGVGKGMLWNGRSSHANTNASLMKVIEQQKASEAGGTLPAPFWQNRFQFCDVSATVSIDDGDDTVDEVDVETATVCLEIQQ

[3] = biological target: AMP-activated protein kinase, AMPK (Homo sapiens) (UniProt P54646+O43741+P54619+Q9UGJ0+Q9Y478+Q13131+Q9UGI9); assay: AMP-dependent Kinase enzyme assay. An in vitro enzyme assay that detects ADP turnover that is directly proportional to AMPK activity. This uses naive AMPK that is activated during the assay with MK-8722; format: functional; details: 30 µM
[4] = biological target: Sialic acid-binding Ig-like lectin 9 (Homo sapiens) (UniProt Q9Y336); assay: Hs-Siglec9 ALPHAscreen SOP 20170721; details: 10 µM
Chain of Sialic acid-binding Ig-like lectin 9 (Homo sapiens) (Q9Y336 whole entry): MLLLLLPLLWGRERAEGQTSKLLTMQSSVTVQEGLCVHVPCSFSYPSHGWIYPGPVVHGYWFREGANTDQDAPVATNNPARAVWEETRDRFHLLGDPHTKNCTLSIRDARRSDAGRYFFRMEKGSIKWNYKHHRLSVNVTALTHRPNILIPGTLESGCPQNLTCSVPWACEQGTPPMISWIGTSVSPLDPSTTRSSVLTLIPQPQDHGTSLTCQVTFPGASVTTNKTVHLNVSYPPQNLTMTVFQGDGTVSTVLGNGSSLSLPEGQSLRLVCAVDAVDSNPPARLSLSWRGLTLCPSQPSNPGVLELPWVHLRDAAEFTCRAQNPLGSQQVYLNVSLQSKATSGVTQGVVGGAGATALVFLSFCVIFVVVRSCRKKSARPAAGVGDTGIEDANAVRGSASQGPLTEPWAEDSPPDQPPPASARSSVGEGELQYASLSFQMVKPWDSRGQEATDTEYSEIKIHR

Trypanosoma cruzi = assay: Trypanosoma cruzi phosphomannomutase and mannose-1-phosphate guanylyltransferase assay; format: functional; details: 10 µM
[5] = biological target: T2, Arginase-2, mitochondrial (Homo sapiens) (UniProt P78540); assay: in vitro enzyme assay to detect the production of urea directly proportional to the activity of Arginase II; format: functional; details: 33.3 µM; further: in the data most compounds retested in dose-response had high values
T2 sequence (whole entry): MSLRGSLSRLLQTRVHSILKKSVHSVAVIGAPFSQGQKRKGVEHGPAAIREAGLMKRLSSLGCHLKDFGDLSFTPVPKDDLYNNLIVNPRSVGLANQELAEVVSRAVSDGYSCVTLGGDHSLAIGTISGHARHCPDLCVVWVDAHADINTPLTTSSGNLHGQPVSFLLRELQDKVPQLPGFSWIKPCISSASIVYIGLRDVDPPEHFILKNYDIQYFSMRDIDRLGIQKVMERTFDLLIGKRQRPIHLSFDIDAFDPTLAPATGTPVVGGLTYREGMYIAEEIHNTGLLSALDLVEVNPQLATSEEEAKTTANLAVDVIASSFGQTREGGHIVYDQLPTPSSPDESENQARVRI

[6] = biological target: T3, Proteasome subunit beta (Trypanosoma cruzi) (UniProt O96673); assay: Trypanosoma cruzi proteasome chymotrypsin-like activity (TcProtChymo) assay.; further: in the data most compounds retested in dose-response had high values; format: functional; details: 9.37 µM
T3 sequence (whole entry): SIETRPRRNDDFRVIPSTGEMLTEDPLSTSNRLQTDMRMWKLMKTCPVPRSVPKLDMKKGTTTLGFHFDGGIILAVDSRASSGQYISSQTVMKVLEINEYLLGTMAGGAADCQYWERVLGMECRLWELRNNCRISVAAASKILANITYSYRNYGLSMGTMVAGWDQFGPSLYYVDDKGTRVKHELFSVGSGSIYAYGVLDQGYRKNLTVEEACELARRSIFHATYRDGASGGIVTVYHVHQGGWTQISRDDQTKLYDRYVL

Homo sapiens = species: Homo sapiens; assay: To identify inhibition of the IFN signalling (Jak-Stat) pathway via expression of an eGFP reporter gene under the control of an IFN-stimulated response element (ISRE) containing MxA promoter.; format: functional; details: 30 µM
[7] = biological target: T4, Tyrosyl-tRNA synthetase, putative (Trypanosoma cruzi (strain CL Brener)) (UniProt Q4DSP6); assay: Trypanosoma cruzi tyrosyl tRNA synthetase (TcYRS) _High Tyrosine SOP; format: functional; details: 30 µM; further: in the data most compounds retested in dose-response had high values
T4 sequence (whole entry): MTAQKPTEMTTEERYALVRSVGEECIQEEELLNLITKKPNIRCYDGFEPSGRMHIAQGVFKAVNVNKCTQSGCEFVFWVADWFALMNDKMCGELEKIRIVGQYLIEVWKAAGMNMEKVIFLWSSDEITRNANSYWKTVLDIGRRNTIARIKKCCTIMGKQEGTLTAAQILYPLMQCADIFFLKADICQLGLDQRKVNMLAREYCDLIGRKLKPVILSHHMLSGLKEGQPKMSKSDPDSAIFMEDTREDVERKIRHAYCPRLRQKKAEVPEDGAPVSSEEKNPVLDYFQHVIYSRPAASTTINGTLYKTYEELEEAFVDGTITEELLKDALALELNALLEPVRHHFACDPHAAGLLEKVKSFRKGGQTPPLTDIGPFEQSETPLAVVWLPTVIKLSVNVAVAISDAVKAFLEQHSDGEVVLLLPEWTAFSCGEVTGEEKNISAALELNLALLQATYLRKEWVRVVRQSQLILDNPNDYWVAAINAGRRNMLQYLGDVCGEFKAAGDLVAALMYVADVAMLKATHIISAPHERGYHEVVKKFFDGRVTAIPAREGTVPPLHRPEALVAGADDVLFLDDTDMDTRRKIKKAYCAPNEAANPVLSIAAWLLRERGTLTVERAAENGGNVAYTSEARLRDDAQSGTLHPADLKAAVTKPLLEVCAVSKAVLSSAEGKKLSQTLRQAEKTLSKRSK

[8] = biological target: T4, Tyrosyl-tRNA synthetase, putative (Trypanosoma cruzi (strain CL Brener)); assay: Trypanosoma cruzi tyrosyl tRNA synthetase (TcYRS) SOP; format: functional; details: 30 µM
[9] = biological target: Chromo domain-containing protein 1 (Saccharomyces cerevisiae (strain ATCC 204508 / S288c) (Baker's yeast)) (UniProt P32657); assay: ScCHD-1 Enzyme Inhibition Assay; format: functional; details: 30 µM; further: in the data most compounds retested in dose-response had high values
Chain of Chromo domain-containing protein 1 (Saccharomyces cerevisiae (strain ATCC 204508 / S288c) (Baker's yeast)) (P32657 whole entry, the tested form may be a part): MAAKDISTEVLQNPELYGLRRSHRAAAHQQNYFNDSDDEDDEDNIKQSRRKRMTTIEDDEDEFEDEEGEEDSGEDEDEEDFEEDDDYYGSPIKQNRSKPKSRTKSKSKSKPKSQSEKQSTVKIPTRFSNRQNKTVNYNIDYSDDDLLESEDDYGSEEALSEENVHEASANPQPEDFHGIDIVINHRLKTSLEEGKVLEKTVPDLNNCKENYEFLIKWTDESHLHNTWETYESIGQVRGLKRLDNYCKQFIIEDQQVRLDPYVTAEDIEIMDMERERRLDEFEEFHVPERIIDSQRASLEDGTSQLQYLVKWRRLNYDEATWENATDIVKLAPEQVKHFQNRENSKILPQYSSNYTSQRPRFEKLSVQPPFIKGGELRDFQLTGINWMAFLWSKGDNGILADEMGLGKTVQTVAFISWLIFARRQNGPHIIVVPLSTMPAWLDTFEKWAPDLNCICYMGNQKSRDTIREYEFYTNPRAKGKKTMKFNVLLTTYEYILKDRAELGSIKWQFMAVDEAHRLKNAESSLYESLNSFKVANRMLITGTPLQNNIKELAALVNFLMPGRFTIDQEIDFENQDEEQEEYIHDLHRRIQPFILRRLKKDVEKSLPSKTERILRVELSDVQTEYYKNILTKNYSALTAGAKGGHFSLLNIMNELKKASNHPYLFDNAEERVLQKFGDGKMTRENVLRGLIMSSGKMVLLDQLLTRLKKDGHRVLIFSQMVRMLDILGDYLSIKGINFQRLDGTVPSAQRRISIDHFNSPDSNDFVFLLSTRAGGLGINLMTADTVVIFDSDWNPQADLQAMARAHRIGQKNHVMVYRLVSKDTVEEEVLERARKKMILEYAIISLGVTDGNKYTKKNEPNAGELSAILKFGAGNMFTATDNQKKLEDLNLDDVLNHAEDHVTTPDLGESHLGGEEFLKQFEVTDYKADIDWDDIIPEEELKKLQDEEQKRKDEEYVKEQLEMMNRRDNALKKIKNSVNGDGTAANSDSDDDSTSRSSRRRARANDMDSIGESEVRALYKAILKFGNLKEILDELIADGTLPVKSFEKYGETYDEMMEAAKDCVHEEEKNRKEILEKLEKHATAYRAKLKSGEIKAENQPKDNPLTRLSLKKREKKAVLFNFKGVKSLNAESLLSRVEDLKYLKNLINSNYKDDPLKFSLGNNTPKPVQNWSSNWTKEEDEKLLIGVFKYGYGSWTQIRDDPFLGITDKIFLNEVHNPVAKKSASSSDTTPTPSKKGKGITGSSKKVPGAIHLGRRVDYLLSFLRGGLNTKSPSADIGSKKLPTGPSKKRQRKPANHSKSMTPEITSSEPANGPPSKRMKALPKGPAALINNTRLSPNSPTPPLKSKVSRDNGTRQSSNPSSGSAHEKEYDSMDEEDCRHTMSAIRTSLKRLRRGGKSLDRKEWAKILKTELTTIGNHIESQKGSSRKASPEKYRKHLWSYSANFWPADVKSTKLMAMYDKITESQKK

Row | Structure (SMILES) | Percent Effect [1] [%] | Percent Effect [2] [%] | Percent Effect [3] [%] | Percent Effect [4] [%] | Percent Effect (Trypanosoma cruzi) [%] | Percent Effect [5] [%] | Percent Effect [6] [%] | Percent Effect (Homo sapiens) [%] | Percent Effect [7] [%] | Percent Effect [8] [%] | Percent Effect [9] [%]
1 | Cn1cc(CN2C[C@@H]3CN(Cc4ccoc4)CCO[C@@H]3C2)cn1 | -1.93 | 7.79 | 7.44 | 0.861 | -2.07 | 7.1 | 1.57 | 10.9 | 0 | 16.7 | -4.4
2 | Cc1cnn(CCC(=O)N2CCCC(c3nc(C)no3)C2)c1 (configuration not stated) | -3.87 | 24.3 | -8.95 | -1.06 | 5.94 | -4.41 | 16.9 | 11.1 | 4.43 | 23.5 | -10.1
3 | Cc1ccc(NC2CCN(C(=O)c3ccc(Cl)o3)CC2)nn1 | -6.79 | 0 | 5.42 | -2.43 | -6.01 | 1.15 | 17.4 | 24.5 | 0.49 | -7.32 | 4.23
4 | Cc1cnc(CN2CCC(N(C)Cc3nnc(C4CC4)n3C)C2)cn1 (configuration not stated) | -4.85 | 0 | 1.39 | -3.06 | -0.0978 | 2.73 | 8.67 | -19.5 | 6.45 | 8.64 | -2.52
5 | N#Cc1cc(NC(=O)c2ccsc2)ccc1N1CCC(O)CC1 | -2.1 | 13.5 | -3.83 | 18.9 | 5.99 | 12.9 | 19.3 | 27.8 | 4.76 | 14.6 | -1.54
6 | Cc1nc(N)cc(C2CN(C(=O)c3ccn(C)n3)CCO2)n1 (configuration not stated) | -6.21 | 17.6 | 0.477 | 3.12 | 0.198 | -3.94 | 10.4 | 8.03 | 3.23 | 16.9 | -24.2
7 | c1cc2n(n1)CC(CNCc1ccc(OC3CCCCC3)nc1)CN2 (configuration not stated) | -2.12 | 18.2 | 1.34 | 5.86 | 7.49 | -1.78 | 5.41 | -2.37 | 9.71 | 21.9 | -7.9
8 | Cc1cccc(NC(=O)[C@@H]2CCCN2CC(=O)N2CCCCCC2)n1 | -4.79 | 16 | -8.35 | 23.6 | 5.75 | 34.4 | 14.8 | -1.75 | 4.92 | 16.1 | -6.64
9 | Cc1nn(C)c(C)c1C1CCCN1C(=O)c1cnc2n[nH]c(C)c2c1 (configuration not stated) | -5.23 | 16.2 | -5.44 | 13.8 | 5.66 | 0.554 | 0 | 9.61 | 4.95 | 18.3 | -3.42
10 | COc1cccc(C2CC(=O)Nc3nc(N)sc32)c1OC (configuration not stated) | 70.6 | 26.3 | -56.4 | -2.19 | 7.3 | 21.3 | 10.3 | -3.92 | -4.25 | -36.4 | -8.65
11 | Cc1nc(CN2CCC(CNC(=O)Nc3ccccn3)CC2)oc1C | -6.4 | 2.7 | -0.75 | -0.537 | -1.27 | -0.744 | -1.46 | -2.29 | 4.3 | 11.1 | -2.16
12 | CCC(=O)N1CCN(C(=O)CCn2cccn2)CC1 | -1.61 | 24.3 | -7.17 | 0.998 | 6.96 | 0.554 | 8.62 | 5.89 | 6.93 | 25.6 | -6.76
13 | COC(=O)c1cccc(NC(=O)CN2CCN(S(C)(=O)=O)CC2)c1 | -1.95 | 16.2 | 0.0395 | 18.7 | 2.64 | 25.6 | 15.4 | 0.655 | 4.3 | 16.1 | -4.76
14 | Cc1cnn(CC2CCCN2CCc2nc3ccccc3c(=O)[nH]2)c1 (configuration not stated) | -3.81 | 10.1 | -7.83 | 11.2 | 6.89 | 4.56 | -1.06 | 15.8 | 3.45 | 16.5 | -5.27
15 | CCOc1ncccc1NC(=O)N1CCCCCC1 | -4.07 | 5.41 | 0.669 | 8.62 | -0.836 | -1.29 | 0.179 | 13.2 | 2.97 | 6.1 | 1.09
16 | O=C1CCC2(CCN(Cc3nccs3)CC2)N1Cc1ccccc1 | -0.659 | 5.33 | 5.45 | 1.02 | -5.91 | 3.03 | 10.8 | 5.84 | 5.32 | 11.5 | -0.585
17 | Cc1cnc2n(c1=O)CC(C(=O)NC1CC1)CS2 (configuration not stated) | -4.55 | -21.9 | -9.15 | -1.37 | 0.979 | 4.54 | 6.21 | 1.36 | 2.15 | 0 | -5.19
18 | COCCNC(=O)Cn1nc(C(C)C)c2cnn(C(C)(C)C)c2c1=O | -2.65 | 5.48 | -1.93 | 5.56 | 3.72 | -1.36 | 17.6 | 15.1 | 8.6 | 15 | -6.24
19 | Cc1nccc(-c2cccc(NCC(=O)N3CCCCCCC3)c2)n1 | -8 | -5.26 | 11.7 | -8.15 | -0.28 | -0.36 | 5.16 | 28.6 | 2.46 | -1.24 | -1.53
20 | CCn1c(NCc2ccco2)nc2c(C)nn(C)c2c1=O | -2.68 | 20 | 4.54 | -6.91 | 3.93 | 92.8 | 22.6 | 7.87 | 9.52 | 17.9 | -14
21 | CN1CCCC[C@@H]2[C@H]1[C@@H](c1ccccc1)CCN2C(=O)c1cnccn1 | -4.56 | 1.35 | 4.14 | 1.98 | 0.988 | -3.48 | 21.2 | -2.99 | 5.38 | 11.7 | -17.5
22 | CNC(=O)CS(=O)(=O)Cc1coc(-c2ccc(OC)cc2)n1 | -3.22 | 2.7 | -2.86 | -2.16 | -1.35 | -1.91 | 12.8 | 7.16 | 2.65 | -4.88 | -2.91
